# About 18,000 (9%) of roughly 200,000 compounds were called active. The sample holds actives, similar compounds and a random draw of the others, so the mix is not that of the screen. Rule as the data show it: active = inhibition above about 50%; inactive = the rest.
# Test: antileishmanial activity against promastigotes – primary screen (AID 1063);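 also: promastigotes grown with compound for 44 hours at 28 °C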
# Conditions: Leishmania major promastigotes, resazurin fluorescence viability; at 10 µM; stronger effect = higher value
row,SMILES,inhibition
1,NC(=O)c1ccc(NC(=O)COC(=O)c2c3c(nc4ccccc24)/C(=C\c2ccc4c(c2)OCO4)CCC3)cc1,18.2% (inactive)
2,Cc1cc(C)c(S(=O)(=O)NCCCN2CCOCC2)cc1Br,94.6% (active)
3,CCN(CC)S(=O)(=O)c1ccc(N(C)Cc2cccc(OC)c2OC)nc1,8.96% (inactive)
4,Oc1ccc(N2CCN(C(=S)NCc3ccccc3)CC2)cc1,53.4% (active)
5,CNC(=O)c1ccsc1NC(=O)c1ccc(S(=O)(=O)N2CCOCC2)cc1,12.3% (inactive)
6,O=C(O)c1ccc(N/N=C/c2ccc3ncccc3c2)cc1,-9.46% (inactive)
7,CC1CN(C(=O)c2ccc3c(c2)OCO3)OC(c2ccccc2)O1 (stereo unspecified),71.5% (active)
8,CCN1CCCC1Cn1cnc2c([nH]c3cc(OC)ccc32)c1=O (stereo unspecified),10.5% (inactive)
9,O=C(NCCCNc1ccc([N+](=O)[O-])cc1Cl)c1ccccc1F,11.1% (inactive)
10,O=C(CSc1nnc(-c2cccs2)n1-c1ccccc1)NCc1ccco1,7.53% (inactive)
11,Cc1ccc(NC(=O)CC(=O)Nc2ccc(C)cc2)cc1,-5.48% (inactive)
12,Cc1nc(NC(=O)c2cccc(Cl)c2)sc1-c1csc(Nc2cccc(Cl)c2)n1,6.25% (inactive)
13,O=C(Nc1ccc(Br)cn1)c1ccc([N+](=O)[O-])o1,100% (active)
14,CCn1c(=S)[nH]c2sc3c(c2c1=O)CCCCC3,-4.76% (inactive)
15,COc1ccc(Cc2nnc(NC(=O)c3cc(OC)c(OC)c(OC)c3)s2)cc1OC,-2.97% (inactive)
16,COC(=O)c1onc(-c2c(OC)cc(OC)cc2OC)c1C(=O)OC,-8.2% (inactive)
17,O=C(O)CCC(=O)Nc1nc2ccc([N+](=O)[O-])cc2s1,-7.18% (inactive)
18,CNC(=S)N/N=C/c1cn(Cc2ccc(C)cc2)c2ccccc12,62.8% (active)
19,O=C(COc1ccc(Cl)cc1[N+](=O)[O-])N1CCCCC1,-1.15% (inactive)
20,CCCCn1c(CCCNC(=O)CC)nc2ccccc21,12.4% (inactive)
21,CN(C)c1nccc(NCc2ccccc2)c1C#N,-3.1% (inactive)
22,O=C(NNC(=S)NC1CCCCC1)c1ccccc1Cl,16.1% (inactive)
23,COc1cccc(NC(=O)CC2C(=O)NCCN2C(=S)Nc2ccc(F)cc2)c1 (stereo unspecified),-2.74% (inactive)
24,Cn1c(=O)cc(OCCCC(=O)N2CCN(Cc3ccc4c(c3)OCO4)CC2)c2ccccc21,11.9% (inactive)
25,CC(C)Cn1c(N)c(C(=O)NCc2cccs2)c2nc3ccccc3nc21,40.8% (inactive)
26,CC1(C)C2CC=C(/C=N/NC(=O)C3CC3)C1C2 (stereo unspecified),99.3% (active)

# From PubChem BioAssay AID1063 (University of Pittsburgh Molecular Library Screening Center, 2008)
